Source: PubChem
KB-V1 cytotox – KB-V1 MDR subline cytotoxicity; hit rate 3.4% among 400,000; KB-V1 MDR cells viability, CellTiter-Glo, 72 h; AID 1347076; Potency, µM (titrated, usually from 46.1 µM), hits mostly cytotoxic; also: % is scaled to controls: 0 for no effect and ±100 for the full control effect; nearly all actives have a fitted effect of over 60% in size
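Following 72 h at 37 degrees C with compound, KB-V1 cell viability was read by CellTiter-Glo luminescence, medium being phenol-red-free DMEM plus 10% FBS; concentration-response parameters came from normalized, curve-fitted qHTS data.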
SW480 rereplic – DNA re-replication induction in SW480 cells; SW480 DNA re-replication, Hoechst DNA content imaging, 48 h; Potency, µM (doses to about 46.1 µM), without a hit: at the top dose re-replication activation, hits mostly activators; hit rate 1.8% among 340,000; AID 624297; also: % of control where 0% means no effect; nearly all actives have a fitted effect of over 55% in size
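DNA re-replication was detected as more nuclei of elevated Hoechst intensity after 48 hr exposure to compound (23 nL pinned per well of 250 cells).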
RORg inh – blocks mouse ROR gamma transcriptional activity | Potency, µM (doses to about 53.6 µM), for the others: at the highest dose activity change, negative = inhibition, hits mostly inhibitors | Drosophila S2 Gal4-RORgamma UAS-luciferase reporter, 20 h | hit rate 5.4% among 310,000; also: % is scaled to controls: 0 for no effect and ±100 for the full control effect; nearly all actives have a fitted effect of over 60% in size
Target sequence (P51450 whole entry, looked up, the tested form may be a part): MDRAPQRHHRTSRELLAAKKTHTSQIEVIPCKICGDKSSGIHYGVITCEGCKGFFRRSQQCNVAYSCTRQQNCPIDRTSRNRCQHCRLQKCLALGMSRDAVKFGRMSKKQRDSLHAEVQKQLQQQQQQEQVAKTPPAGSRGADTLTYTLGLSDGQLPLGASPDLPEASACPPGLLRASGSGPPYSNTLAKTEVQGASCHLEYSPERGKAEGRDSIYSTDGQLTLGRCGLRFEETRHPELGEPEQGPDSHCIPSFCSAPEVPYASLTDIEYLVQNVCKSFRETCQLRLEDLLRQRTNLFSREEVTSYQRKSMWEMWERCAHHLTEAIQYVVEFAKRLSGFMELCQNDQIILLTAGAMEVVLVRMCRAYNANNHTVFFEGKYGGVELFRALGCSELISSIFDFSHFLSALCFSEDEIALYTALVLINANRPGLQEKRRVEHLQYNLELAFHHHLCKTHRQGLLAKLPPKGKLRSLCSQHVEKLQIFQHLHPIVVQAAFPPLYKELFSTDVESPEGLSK
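Stable Schneider cell line, Gal4 DNA-binding domain fused to ROR gamma, UAS-luciferase. Cmpd 1 hr RT → CuSO4 700 uM final → 20 hr RT → luciferase reagent 10 min → luminescence.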
Gal4-VP16 FLuc – inhibits Gal4-VP16 luciferase reporter, ROR gamma counter-screen. Drosophila S2 Gal4-VP16 UAS-luciferase, luminescence, 20 h. Potency, µM (series often up to 53.6 µM), inactives show at the highest dose activity, negative = inhibition, most hits filed as inhibitors. hit rate 3.5% among 310,000;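 also: Gal4-VP16 expression switched on by copper sulfate through the metallothionein promoter; % is scaled to controls: 0 for no effect and ±100 for the full control effect; nearly all actives have a fitted effect of over 50% in size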
KB-3-1 cytotox – kills parental KB-3-1 adenocarcinoma cells; KB-3-1 viability, CellTiter-Glo ATP luminescence, 72 h; Potency, µM (top dose mostly 46.1 µM), actives largely listed as cytotoxic; hit rate 1.4% among 400,000; AID 1347075; also: % is scaled to controls: 0 for no effect and ±100 for the full control effect; nearly all actives have a fitted effect of over 60% in size
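Here the drug-naive KB-3-1 line serves as comparator for MDR sub-line selectivity; cells received compound titrations, 72 h at 37 °C, then CellTiter-Glo readout.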
MCF10A rerep – inducers of DNA re-replication in MCF 10A breast cells; MCF 10A DNA re-replication, Hoechst nuclear intensity, 48 h; Potency, µM (doses to about 46.1 µM), for the others: at the highest dose activity, positive = re-replication, hits mostly activators; hit rate 2.9% among 350,000; AID 624296; also: % of control where 0% means no effect; nearly all actives have a fitted effect of over 50% in size
* marks the source's active call; other numbers are inactive results; i = inactive; ? = inconclusive; . = no result given; [ ] = remark or other dose. The list is not random: actives were taken first. Their share in the collection is about 10%. Calls follow the shape of the dose curve; as a rule, active = well fitted curve in the direction sought with a large enough effect; inconclusive = small, poorly fitted or top-dose-only effect, or another doubt; inactive = no such curve, though single readings can be large; an effect the other way counts as inactive or inconclusive. Potency is read from the fitted curve at half-maximal effect.

SMILES	KB-V1 cytotox	SW480 rereplic	RORg inh	Gal4-VP16 FLuc	KB-3-1 cytotox	MCF10A rerep
Cc1cc(=O)oc2cc(Oc3ccc([N+](=O)[O-])cc3[N+](=O)[O-])ccc12	?	-36%	11µM*	-80%	i	?
COc1cc(CN(C(=O)COc2ccc(Br)cc2)c2ccccn2)cc(OC)c1OC	i	.	.	.	i	.
O=C(CCCCC(=O)Nc1ccccc1Cl)Nc1ccccc1Cl	i	2.9µM*	-22%	-7%	i	-1%
CCN(CC)CCCC(C)n1c(-c2ccccc2)nc2c(NCc3ccccc3)nc(C)nc21 (centres undefined)	.	.	?	-5%	.	.
COc1ccc(OC)c(NC(=O)CN2CCCN(Cc3ccccc3Cl)S2(=O)=O)c1	i	.	.	.	i	.
COc1ccc(-n2cc(CNC3CCN(C)CC3)c(-c3cccc(F)c3)n2)cc1	i	-2%[1.84 µM]	?	?	?	21µM*
COC(=O)C1=C(C)N(Cc2ccccc2)[C@]23O[C@](C(=O)OC)(C(=O)N2C1c1ccccc1)C1CCOC(=O)C13 (some centres undefined)	.	.	-14%[10 µM]	2%[10 µM]	.	.
CCSC1=N/C(=C\c2ccc(C(=O)O)cc2)C(=O)S1	i	0%	20%	11%	i	-3%
Nc1ncnc2c1C1(CCCCC1)Cc1ccccc1-2	23µM*	1%	1%	-9%	?	1%
O=C(NC(=S)NCC1CCCO1)c1ccc(Cl)cc1Cl (centres undefined)	i	-3%	11µM*	?	i	-1%
CCOC(=O)c1c(C)oc2nc(C)nc(NCc3ccc(F)cc3)c12	i	.	.	.	i	.
Cc1ccc(S(=O)(=O)N2CCC(C(=O)Nc3ccc(S(=O)(=O)N4CCOCC4)cc3)CC2)cc1	16µM*	3%	.	.	23µM*	6%
Cc1c(Cl)cccc1NC(=S)NC(=O)CCN1C(=O)c2ccccc2C1=O	i	-1%	16µM*	?	i	-2%
CCCCCOC(=O)c1ccc(Nc2nc(C(=O)OCC)nc3ccccc23)cc1	i	.	.	.	i	.
CCOC(=O)C1(CC2CCCCO2)CCN(Cc2nccn2-c2ccc(OC)cc2)CC1 (centres undefined)	?	-1%	7.1µM*	?	i	-4%
Cc1ccc(CN2C(=O)C3CCCN3c3ncccc32)cc1 (centres undefined)	i	?	31%	-9%	i	23µM*
CNc1nc(NCc2ccco2)c2ccccc2n1	i	.	.	.	?	.
COc1c(-c2coc3cc4c(cc3c2=O)CC(OC(C)=O)C(C)(C)O4)ccc2c1C=CC(C)(C)O2 (centres undefined)	.	.	2.5µM*	1.3µM*	.	.
COc1ccccc1C/C(N)=N/OC(=O)c1ccc(C)c([N+](=O)[O-])c1	i	?	39%	-11%	i	?
COc1ccc(CN(C)CCc2ccccn2)cc1OC	i	-1%	-11%	-2%	i	-1%
Cc1[nH]c2c(C)cccc2c1CCNS(=O)(=O)c1cccc([N+](=O)[O-])c1	23µM*	-5%	32%	-10%	?	-7%
CCCCN(C)CCOc1ccccc1OCC	?	1%	-11%	-11%	i	-9%
COc1ccc(C2CC(C)(c3ccc(OC)cc3)Nc3ccccc3N2)cc1 (centres undefined)	?	?	2%	-5%	21µM*	?
Cc1cccc(NC(=S)NCCCN2CCOCC2)c1	i	1%	-13%	-2%	i	-2%
O=C(CN1CCN(c2ccc(Cl)cc2)CC1)Nc1ccc(F)c(F)c1	i	-1%	6%	-9%	i	-3%
CC(=O)Nc1ccc(-c2cc(-c3ccc(NC(C)=O)cc3)nc(-c3ccccc3)n2)cc1	i	-3%	1%	0%	i	-6%
O=C1C(Cl)=C(Nc2ccccc2)C(=O)c2ccccc21	?	?	13µM*	13µM*	?	4.1µM*
CC(C)C(=O)Nc1nnc(NC(=S)Nc2ccccc2)s1	i	2%	0.56µM*	2.8µM*	?	2%
O=C(Cn1sc2ccccc2c1=O)Nc1ccccc1	i	.	.	.	?	.
